Source: PubChem BioAssay
HT1080 IDH1KD tx: kills HT-1080 cells with IDH1 knockdown; 2% of 360,000 active; HT-1080 IDH1 knockdown viability, ATP luminescence, 48 h; AID 686971; Potency, µM (top dose mostly 46.1 µM), inactives show at the highest dose activity, negative = toxicity, most hits filed as cytotoxic;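 further: potency means the concentration at half of the fitted maximal effect; 0% = DMSO wells and -100% = cell-free medium wells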
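IDH1KD HT-1080 cells, 750/well, RPMI + 5% FBS; compound pinned after 2 h settling; 48 h, 37 °C; CellTiter-Glo luminescence; % activity normalised to DMSO and no-cell wells; curves fitted, classed by r2 and efficacy.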
HT1080-NT tox: kills 2HG-producing HT-1080-NT fibrosarcoma cells; HT-1080-NT fibrosarcoma viability, CellTiter-Glo ATP luminescence, 48 h; Potency, µM (titrated, usually from 46.1 µM), for the others: at the highest dose activity, negative = less viability, usual class: cytotoxic; 1.6% of 360,000 active;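 further: NT is the 2HG producing partner of a matched IDH1 knockdown line; potency means the concentration at half of the fitted maximal effect; 0% = DMSO-treated cells and -100% = media-only wells without cells; nearly all actives have a fitted effect of over 55% in size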
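Viability by CellTiter-Glo luminescence after 48 h compound exposure at 37C of HT-1080-NT cells (750/well, RPMI, 5% FBS). % activity scaled between DMSO wells and medium-only wells, then curve-fitted and categorized by curve class.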
TDP1 cell CPT: growth inhibition of DT40 Tdp1-/-;hTDP1 cells with camptothecin (screen for TDP1 inhibitors) | chicken DT40 Tdp1-/-;hTDP1 cells + 20 nM CPT, ATP luminescence, 48 h | Potency, µM (highest dose often 46.2 µM), for the others: at the top dose activity change, negative = growth inhibition, hits mostly inhibitors | AID 686979 | 12% of 420,000 active; further: potency means the concentration at half of the fitted maximal effect; nearly all actives have a fitted effect of over 55% in size
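Cell growth measured by CellTiter-Glo luminescence after a minimum 48 h, 37 C compound exposure with 20 nM CPT in Tdp1-knockout DT40 cells stably expressing hTDP1, seeded 400/well; qHTS titration format.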
ELG1 DNA repair: ELG1-dependent DNA repair inhibition; AID 504467; 2.3% of 330,000 active; HEK293T ELG1-luciferase reporter, luminescence, 16 h; DNA damage induced by 5-fluorouridine; Potency, µM (titrated, usually from 46.1 µM), without a hit: at the highest dose activity change, negative = inhibition, hits mostly inhibitors; further: potency means the concentration at half of the fitted maximal effect; nearly all actives have a fitted effect of over 55% in size
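In this reporter screen, reduction of luminescence relative to DMSO vehicle indicated activity. Compounds and 5-fluorouridine were added together to 2,000 cells per well, incubated for 16 hr at 37 °C, then developed with ONE-Glo.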
IL-1B inflam inh: inhibitors of inflammasome signaling (IL-1 beta secretion). THP-1 LPS/ATP IL-1B secretion, AlphaLISA, 16 h; stronger effect = lower value. activity change, % at 57.5 µM. 4.7% of 360,000 active. AID 743279; in the data active means activity change below about -50%; inconclusive means mostly about -30% to -49%
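THP-1 cells pretreated 1 hr with compounds (up to 57.5 uM final), then stimulated with LPS (250 ng/mL final) plus ATP (1.25 mM final); secreted IL-1B measured by AlphaLISA after 16 hr, decreased signal indicating inhibition.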
TDP1 cell noCPT: qHTS for Inhibitors of human tyrosyl-DNA phosphodiesterase 1 (TDP1): qHTS in cells in absence of CPT | Potency, µM (series often up to 46.2 µM), inactives show at the top dose activity change, negative = growth inhibition, most hits filed as inhibitors | 15% of 420,000 active | DT40 Tdp1-/- hTDP1 cells, no CPT, ATP luminescence, 48 h; further: potency means the concentration at half of the fitted maximal effect; nearly all actives have a fitted effect of over 55% in size
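No-CPT arm: Tdp1-/-;hTDP1 DT40 cells (400/well) plus compounds, incubated ≥48 hr at 37 °C. Readout CellTiter-Glo luminescence.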
An asterisk follows results filed as active; i = inactive; ? = inconclusive; · = not tested or not shown; [ ] = another dose, or the depositor's remark. In the library only some 19% were active in any assay of this set; here they are far more common. Unless noted, the call rests on the fitted dose curve; in most records, active means well fitted curve in the direction sought with a large enough effect; inconclusive means small, poorly fitted or top-dose-only effect, or another doubt; inactive means no such curve, though single readings can be large; an effect the other way counts as inactive or inconclusive. Unless noted, on the % scale 0 is the no-effect control and ±100 the full control effect.

SMILES	HT1080 IDH1KD tx	HT1080-NT tox	TDP1 cell CPT	ELG1 DNA repair	IL-1B inflam inh	TDP1 cell noCPT
CC(Sc1nnc(NCc2ccccc2)s1)C(=O)Nc1ccc2c(c1)C(=O)c1ccccc1C2=O (stereo unspecified)	-5.0%	-2.1%	?	-22.8%	-1.6	18.4µM*
CC(C)(O)C#Cc1ccc(CN2CCc3nnc(CCNC(=O)c4ccco4)n3CC2)cc1	·	·	2.2%[9.04 µM]	·	·	-11.5%
O=C(Cc1cccc2ccccc12)NCC(=O)N1CCN(CC(=O)Nc2ccc(F)cc2)CC1	-7.9%	-15.4%	?	·	14.7	18.4µM*
Cc1cc(N(CCO)CCO)ccc1C(c1ccc(N(CCO)CCO)cc1C)c1ccccc1Cl	-6.4%	-14.1%	-28.9%	2.1%	-68.5*	-6.9%
O=C(Cn1cc(C(=O)c2ccccc2)c(=O)c2cc3c(cc21)OCCO3)Nc1ccc(F)c(F)c1	·	·	18.4µM*	·	·	?
O=C(NCc1ccco1)c1ccc(CNc2c(N3CCCCC3)c(=O)c2=O)cc1	16.9%	19.2%	-0.6%	-1.5%	5.9	0.4%
CCCCn1nnnc1C(c1cc2ccccc2o1)N1CCN(CCN(C)C)CC1 (stereo unspecified)	-0.5%	?	?	·	-4.7	20.6µM*
Cc1ccc(-n2nc(C)c3c2C(Br)C(C)(C)CC3=O)nc1 (stereo unspecified)	1.5%	1.2%	?	·	0.0	-33.1%
CCC1CCCCN1S(=O)(=O)c1ccc(NC(=O)c2cccs2)cc1 (stereo unspecified)	-29.5%	?	23.1µM*	20.6µM*	?	16.4µM*
COCCn1nnnc1C(CC(C)C)N1CCN(c2cccc(OC)c2)CC1 (stereo unspecified)	5.7%	2.3%	-23.8%	0.6%	-1.0	-26.2%
CN(c1ccccc1)S(=O)(=O)c1cccc(NC(=O)c2ccc(=O)[nH]c2)c1	-0.9%	-1.2%	?	-6.3%	42.9	?
O=S(=O)(c1cccc2nsnc12)N1CCCCC1	-1.8%	-4.2%	-1.5%	12.7%	5.7	0.8%
N#C/C(C(N)=O)=C1/SC=C(c2ccccc2)N1c1ccccc1	?	-0.2%	?	?	-7.3	18.4µM*
Cc1nn(Cc2ccc(Cl)cc2)c(C)c1NC(=O)c1cc(-c2ccco2)on1	?	-29.6%	13µM*	?	40.4	23.1µM*
Cc1ccc2c(C(=O)CCl)c(C)[nH]c2c1	20.6µM*	?	3.66µM*	-17.0%	-97.6*	2.59µM*
Cc1c(C(=O)O)sc2nc3n(c(=O)c12)CCCCC3	6.2%	2.5%	2.6%	·	16.7	-3.1%
O=C(C1CCN(S(=O)(=O)c2cccs2)CC1)N1CCN(Cc2ccccc2)CC1	-8.1%	-13.0%	-27.4%	-10.7%	-18.8	?
CN1CCN(CCOCCOc2ccc(Br)cc2Cl)CC1	0.7%	6.3%	?	13.3%	0.0	?
Cc1ccc2cc(C#N)c(N3CCCN(S(=O)(=O)c4ccccc4)CC3)nc2c1C	-15.7%	-6.5%	-8.7%	·	21.8	-13.0%
COc1ccc(Cl)cc1NC(=O)C(C)N1CCN(C/C=C/c2ccccc2)CC1 (stereo unspecified)	?	?	?	?	-58.9*	20.6µM*
COc1ccc(CNC(=O)c2cnn3c(C)c(Cc4c(F)cccc4Cl)c(C)nc23)cc1	·	·	11.6µM*	·	·	20.6µM*
Nc1ccc(C2=Nc3cccc4cccc(c34)N2)cc1	-5.6%	-12.7%	-6.3%	-3.4%	19.2	?
O=C(CCNS(=O)(=O)c1ccc2nsnc2c1)N1CCN(c2ccncc2)CC1	2.4%	-2.0%	?	-11.6%	-4.8	16.4µM*
Cc1cc(C)n(-c2ccc(Cl)c(C(=O)O)c2)n1	19.7%	-3.6%	7.9%	12.6%	0.2	-4.9%
COc1cccc(/C=C(\C(=O)O)c2ccccc2)c1	15.4%	17.3%	4.3%	8.4%	?	-2.5%
SMILES	HT1080 IDH1KD tx	HT1080-NT tox	TDP1 cell CPT	ELG1 DNA repair	IL-1B inflam inh	TDP1 cell noCPT
N=c1c(S(=O)(=O)c2ccccc2)cc2c(=O)n3ccccc3nc2n1CC1CCCO1 (stereo unspecified)	12.5%	-3.8%	?	-9.1%	-19.2	?
Cc1cc(OC(C)C(=O)NCC(O)c2ccccc2)c2c(C)cc(=O)oc2c1 (stereo unspecified)	1.1%	9.8%	-7.6%	16.3%	8.0	-5.0%
CCOC(=O)N1CCN(S(=O)(=O)N2CCCC(C(=O)NCc3cccc(OC)c3)C2)CC1 (stereo unspecified)	4.8%	-0.5%	?	-17.7%	7.2	?
O=C(COc1ccccc1F)N1N=C(c2cccs2)CC1c1ccco1 (stereo unspecified)	-12.5%	-13.7%	?	1.3%	-8.5	?
CN(C)c1ccc(CC(=O)N2CCCCC2c2cc(C(=O)Nc3cccc(C#N)c3)no2)cc1 (stereo unspecified)	-4.2%	0.6%	?	·	-12.0	23.1µM*
Cc1ccc(/C=C/C(=O)NCCc2cccc(Cl)c2)o1	?	?	10.3µM*	-1.3%	-65.2*	18.4µM*
COC(=O)c1c(C)cc(OC(=O)c2c(C)cc(O)c(C=O)c2O)c(C)c1O	·	·	5.8µM*	·	·	4.11µM*
O=c1cc(-c2ccc3c(c2)OCCO3)oc2ccc(Cl)cc12	12.9%	24.2%	?	?	-4.0	?
Cc1sc2ncnc(N3CCC(C(=O)Nc4ccc(OC(F)F)c(Cl)c4)CC3)c2c1C	-22.3%	-25.5%	?	10.3µM*	9.3	?
CCCCCCN1C[C@@H](O)[C@H](n2cc(-c3ccc(F)cc3)nn2)C[C@@H]1c1ccc(OC)cc1	4.4%	2.4%	2.0%	·	-2.6	?
CCC(C)(C)C1CCc2[nH]nc(C(=O)NCCN3CCOCC3)c2C1 (stereo unspecified)	9.1%	5.9%	?	-22.1%	-3.6	?
Cc1ccc(C(c2nnnn2C2CCCCC2)N(C)C2CCCCC2)cc1 (stereo unspecified)	1.8%	4.1%	23.1µM*	-15.3%	-13.8	23.1µM*
O=C1c2ccccc2[C@@H]2C[C@@H](O)[C@H](Nc3cccc4ccccc34)CCN12	-5.6%	-3.0%	?	?	-7.0	16.4µM*
CN(C)c1ccc(/C=C/c2nc3ccccc3c(=O)n2CCO)cc1	?	-25.3%	18.4µM*	8.4%	-8.6	16.4µM*
CCn1c(-c2ccccc2F)nc2cc(NC(C)=O)cc(C(=O)N3CCCCC3c3nccn3C)c21 (stereo unspecified)	·	·	2.3%[9.04 µM]	·	·	-1.0%
CC1CCCCC1NC(=O)COC(=O)c1c2c(nc3ccccc13)/C(=C/c1ccco1)CC2 (stereo unspecified)	-6.3%	-6.0%	16.4µM*	?	-15.0	14.6µM*
CCOc1cc2c(cc1OCC)C(CC(=O)OC)N(C(=O)Nc1cc(C)cc(C)c1)CC2 (stereo unspecified)	·	·	-17.6%	·	·	-27.1%
CCCCCC(=O)N1C[C@@H](n2cc(-c3ccc(F)cc3)nn2)[C@H](O)C[C@@H]1c1ccc(OC)cc1	?	18.4µM*	?	·	-29.3	?
COc1ccc(-c2csc(N3CCN(c4cc(C)nc5ccccc45)CC3)n2)cc1OC	16.4µM*	?	14.6µM*	8.2µM*	-100.7*	14.6µM*
CC(=O)Oc1cc2c(cc1Cl)C(c1cccs1)CC1(CC(C)(C)NC(=S)N1)O2 (stereo unspecified)	-15.9%	-15.9%	8.2µM*	-14.0%	24.1	16.4µM*
CNS(=O)(=O)c1cn(CC(=O)N2CCN(c3cccc(Cl)c3)CC2)cc1S(=O)(=O)NC	·	·	?	·	·	25.9µM*
